The target of this assay is 6-IATR-E. coli SSB (G26C) (Escherichia coli, UniProt P0AGE0 SEQ:1-177, G26C). Description: competition; stated only as similar result to IDCC-G26C. As to conditions: tags: 6-IATR label on Cys26; chain copies: 4 (stated, tetramer); ssDNA.

For “TTTTTTTTTTTTTTTTTTTTTTTTTTTTTTTTTTTTTTTTTTTTTTTTTTTTTTTTTTTTTTTTTTTTTT”, the binding signal is approximately 28 fold Kd vs unlabeled SSB.
